# Luciferase inh: Firefly luciferase inhibition profiling of diverse chemical library using quantitative high-throughput screening. Luciferin 4-monooxygenase (Photinus pyralis), P08659. purified P. pyralis luciferase, luminescence, biochemical. Potency, µM (titrated, usually from 115 µM), hits mostly inhibitors. hit rate 2.5% among 76,000. AID 1347043, 2019; note: nearly all actives have a fitted effect of over 65% in size
# Target sequence (P08659 whole entry, looked up): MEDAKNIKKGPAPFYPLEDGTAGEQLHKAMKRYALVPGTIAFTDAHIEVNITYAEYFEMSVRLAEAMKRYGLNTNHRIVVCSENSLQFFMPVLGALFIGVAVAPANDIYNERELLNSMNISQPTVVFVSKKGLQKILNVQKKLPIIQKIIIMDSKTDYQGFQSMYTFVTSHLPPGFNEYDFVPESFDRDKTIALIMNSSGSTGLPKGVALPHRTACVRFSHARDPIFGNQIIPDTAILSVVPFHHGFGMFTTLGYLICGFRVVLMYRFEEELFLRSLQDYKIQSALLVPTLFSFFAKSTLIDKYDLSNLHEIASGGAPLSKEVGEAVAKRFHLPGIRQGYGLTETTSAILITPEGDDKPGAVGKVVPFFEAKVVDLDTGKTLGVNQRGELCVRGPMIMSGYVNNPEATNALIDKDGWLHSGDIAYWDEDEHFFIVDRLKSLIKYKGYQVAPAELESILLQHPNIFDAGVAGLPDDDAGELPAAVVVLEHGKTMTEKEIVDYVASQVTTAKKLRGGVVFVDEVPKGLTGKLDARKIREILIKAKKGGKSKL
#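 Cell-free enzyme assay, 10nM P. pyralis luciferase, luciferin and ATP each at 10uM. Inhibition profiled over a 6-point titration, read as luminescence.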
# GPT2 inh: Primary qHTS assay for inhibitors of Glutamate pyruvate transaminase 2 (GPT2); Recombinant GPT2, coupled pyruvate oxidase/HRP Amplex Red fluorescence; Potency, µM (titrated, usually from 57.7 µM), for inactives: at the highest dose activity change, negative = inhibition, actives largely listed as inhibitors; Alanine aminotransferase 2 (Homo sapiens), Q8TD30; hit rate 0.25% among 100,000; AID 1671188, 2021; note: nearly all actives have a fitted effect of over 60% in size
#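 Recombinant GPT2 (10ng/uL) with 250uM a-KG and 2mM L-alanine, 30 min at room temperature, in HEPES pH 7.5 buffer. Pyruvate detected by pyruvate oxidase/HRP/Amplex Red fluorescence after 30 min in the dark; AOA (50uM) as positive control.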
# HEK293 tox: Cytotoxic Profiling in HEK 293 Cell Line of Diverse Libraries Using Quantitative High-Throughput Screening; HEK 293 viability, ATP luminescence (CellTiter-Glo), 48-72 h; Potency, µM (highest dose often 115 µM), for the others: at the highest dose activity change, negative = cytotoxicity, most hits filed as inhibitors; hit rate 6.6% among 94,000; AID 1345083, 2018; note: nearly all actives have a fitted effect of over 60% in size
#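 ATP-coupled CellTiter-Glo luminescence served as viability read-out, recorded 10 min after reagent addition at room temperature. HEK 293 cells, 250 cells/well, had been incubated with pintool-transferred compound for 48 or 72 hr at 37 degree Celsius.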
# 3T3 cytotox: Cytotoxic Profiling in NIH 3T3 Cell Line of Diverse Libraries Using Quantitative High-Throughput Screening; NIH 3T3 viability, CellTiter-Glo ATP luminescence, 48-72 h; Potency, µM (series often up to 96.7 µM), for inactives: at the top dose activity change, negative = cytotoxicity, hits mostly inhibitors; hit rate 4.3% among 94,000; note: nearly all actives have a fitted effect of over 55% in size
#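 Luminescent ATP readout (CellTiter-Glo, 10 min RT) after 48 or 72 hr compound exposure of NIH 3T3 cells seeded at 400 cells/well in 1536-well format; quantitative HTS.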
# hNpr1 antagonist: Natriuretic polypeptide receptor (hNpr1) antagonism - Primary qHTS; Atrial natriuretic peptide receptor 1 (Homo sapiens), P16066; HEK293 hNpr1 GloSensor cGMP, ANP-stimulated luminescence; Potency, µM (doses to about 46.3 µM), for inactives: top-dose activity change, negative = inhibition, most hits filed as inhibitors; hit rate 1.6% among 76,000; AID 1347048, 2019; calls by dose curve; note: nearly all actives have a fitted effect of over 60% in size
#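 Compound pre-incubated 30 min at room temperature on GloSensor-loaded HEK293 cells stably carrying hNpr1 and the pGS-40F cGMP biosensor. Stimulation uses hNppA at 0.1 nM final; luminescence is taken at baseline and 20 min post-agonist.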
# Numbers without * were called inactive; i = inactive; ? = inconclusive; / = not tested or not shown; [ ] = remark or other dose. Hits are enriched below; roughly 10% of the tested compounds scored in any of these assays. Unless noted, calls come from the whole dose curve; as a rule, active = well fitted curve in the direction sought with a large enough effect; inconclusive = small, poorly fitted or top-dose-only effect, or another doubt; inactive = no such curve, though single readings can be large; an effect the other way counts as inactive or inconclusive. % is set by controls: 0 for no effect and ±100 for the full control effect; potency is the fitted concentration of half-maximal effect.
SMILES,Luciferase inh,GPT2 inh,HEK293 tox,3T3 cytotox,hNpr1 antagonist
CNC(=O)CNC(=O)c1cccc(-c2ccc(SC)cc2)c1,/,i,?,?,/
COc1cccc(-c2cc(C(=O)N3CCC(c4ccccc4)CC3)c3cnn(C)c3n2)c1,/,/,35µM*,?,/
CCOCCOC1CCN(C(=O)c2cccc(F)c2)CC1,i,1%,8%,i,-1%
CC(C)(CN1CCOCC1)NC(=O)c1csc2nc(-c3ccc(F)cc3)cn12,i,4%,?,-27%,0%
O=C(NC1CCCN(c2cc(-c3ccccc3)[nH]n2)C1)c1ccc(Br)cc1 (centres undefined),i,3%,22µM*,32µM*,-5%
COc1ccc([C@H]2C[C@@H](O)[C@@H](O)[C@@H]2NCc2cccc(C(F)(F)F)c2)cc1,i,-5%[88.5 µM],?,?,-5%[70.6 µM]
O=C(NCc1ccccc1Cl)C1CCN(C(=O)c2ccc(-c3cncnc3)cc2)CC1,/,/,?,-28%,/
COc1ccc(C(=O)NC2CCN(c3cc(-c4ccc(F)cc4)[nH]n3)C2)cc1 (centres undefined),i,?,?,?,-13%
CC(Cc1cnccn1)NC(=O)c1ccc2nc(-c3ccc(F)cc3)cn2c1 (centres undefined),40µM*,0%,?,-7%,6%
CC(C)c1nc2c(c(-c3ccc(O)cc3)n1)CCN(C(=O)C1CC1)CC2,/,i,i,-5%,/
Cc1nn(-c2ccc(F)cc2)c(Oc2ccccc2F)c1CCC(=O)NCC1CC1,i,-30%,50µM*,?,-23%
Cc1ccc(Nc2ccnc(N3CCCC(C(=O)NCc4ccc(C(F)(F)F)cc4)C3)n2)cc1 (centres undefined),/,i,-15%,-21%,/
O=C1NC2(CCN(CC3CCCCC3)CC2)COc2ccccc21,i,i,35µM*,79µM*,4%[70.6 µM]
CNC(=O)[C@H]1CN(C(=O)c2ccc(C)cc2)[C@]2(C)C(=O)N(CC3CC3)c3ccccc3[C@H]12,/,i,?,-11%[46.1 µM],/
COc1ccc(-c2nc(-c3ccccc3)nc3c2CN(C(=O)C2CCCC2)CC3)cc1,i,i,35µM*,?,5%
CCOc1ccc(C(=O)N2CCC[C@H]2c2nc(-c3ccc(OC)cc3)no2)cc1OCC,i,i,-13%,-16%,-11%
CC1=C[C@@H](CN2CCN(c3ccccn3)CC2)[C@H](C(C)C)C[C@H]1Cc1nnc(-c2ccc(C)cc2)o1,i,?,?,?,-28%
Cc1nn(-c2ccccc2)c2c1C(C1CC1)N(C1CCN(C(=O)c3ccccc3)C1)C2=O (centres undefined),/,/,?,14µM*,/
COc1ccc(-n2nc(C3CCCN(CC4CCCCC4)C3)[nH]c2=O)cc1 (centres undefined),i,?,-5%,-6%,0%
Cc1ccc(NC(=O)N2CCc3c(C(=O)NCc4ccncc4)cccc32)cc1,0.56µM*,i,32µM*,-26%,13µM*
O=c1cc(N2CCOCC2)oc2c(NC3CCOCC3)nccc12,i,?,-24%[172 µM],32µM*,1%[70.6 µM]
Cc1noc(-c2cn(C3CCN(C(=O)c4ccc(F)c(Cl)c4)CC3)nn2)n1,i,i,-14%,?,-1%
COCC(=O)NC[C@H]1CCN(Cc2cccs2)C[C@H]1N(C)C,i,i,-24%,-9%,2%
O=c1ncn(CC2CC2)c2ccc(-c3ccc4c(c3)OCO4)nc12,45µM*,3%[88.5 µM],3%[172 µM],?,2%[70.6 µM]
O=C(N[C@H]1[C@H](O)[C@H](O)C[C@@H]1c1ccc(C(F)(F)F)nc1)c1nc2ccccc2s1,45µM*,-11%[88.5 µM],-27%[172 µM],-22%[138 µM],-11%[70.6 µM]
O=C(NCc1cccc(Cl)c1)c1cc(-c2cccs2)c2cccn2n1,/,?,28µM*,?,/
CN(C)c1ccc(CN2CC(N3CCc4ccccc43)C2)cc1,i,i,89µM*,89µM*,-6%[70.6 µM]
